Compound activity: PubChem, The Scripps Research Institute Molecular Screening Center
PP5 inh: inhibitors of human protein phosphatase 5 (PP5); AID 1987; purified PP5c, OMFP substrate fluorescence; inhibition, % at 6.7 µM; P53041; 320,000 tested, 0.18% active;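 active = inhibition above the campaign's mean inhibition across all tested compounds plus 3 SD, cut at about 9.5% in these data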
PP1 counter: PP1-alpha (human) inhibition in PP5 counter-screen | P62136 | purified PP1alpha, OMFP fluorescence | inhibition, % at 6.7 µM | 320,000 tested, 0.9% active;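 active = inhibition above the mean inhibition of all tested compounds plus 3 SD, computed separately for each screening campaign, cut at about 15% in these data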
Target sequence (P62136 whole entry, looked up): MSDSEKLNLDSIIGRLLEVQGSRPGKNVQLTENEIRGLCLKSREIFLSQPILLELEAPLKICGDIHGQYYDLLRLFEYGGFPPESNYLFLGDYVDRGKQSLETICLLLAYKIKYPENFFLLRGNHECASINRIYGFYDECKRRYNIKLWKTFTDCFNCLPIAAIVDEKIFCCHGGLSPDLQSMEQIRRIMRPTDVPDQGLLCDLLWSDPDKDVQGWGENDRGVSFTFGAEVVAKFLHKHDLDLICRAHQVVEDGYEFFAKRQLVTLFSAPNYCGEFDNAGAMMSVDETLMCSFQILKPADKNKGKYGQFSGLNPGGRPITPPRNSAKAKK
MsrA inhibitor: inhibits bovine methionine sulfoxide reductase A; purified bovine MsrA, absorbance read-out; inhibition, % at 15.5 µM; 360,000 tested, 0.75% active; AID 651718; in the data active = inhibition above about 4.5%
MsrA act: activates bovine MsrA enzyme; purified bovine MsrA, absorbance read-out; activation, % at 10.6 µM; 360,000 tested, 0.3% active; AID 602163; in the data active = activation above about 7.5%
EBNA-1 inhibitor: blocks EBNA-1 binding to DNA | EBNA-1 DNA binding, fluorescence polarization | inhibition, % at 14.8 µM | 300,000 tested, 0.34% active; in the data active = inhibition above about 28%
ZTA counter: counter-screen for EBNA-1 inhibitors: inhibitors of Epstein-Barr virus ZTA; ZTA-DNA binding, fluorescence polarization; 320,000 tested, 0.15% active; P03206; inhibition, % at 11 µM; AID 2234; in the data active = inhibition above about 33%
Target sequence (P03206 whole entry, looked up): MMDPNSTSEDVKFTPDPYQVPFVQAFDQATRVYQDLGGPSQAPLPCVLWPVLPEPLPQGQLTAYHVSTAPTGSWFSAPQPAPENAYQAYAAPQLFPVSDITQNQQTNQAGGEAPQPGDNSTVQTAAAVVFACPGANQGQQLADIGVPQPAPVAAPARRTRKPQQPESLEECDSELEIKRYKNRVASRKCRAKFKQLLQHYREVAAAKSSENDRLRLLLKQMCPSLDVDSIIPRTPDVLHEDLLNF
EBNA-1 inh conf: EBNA-1 (EBV) inhibition, confirmation | shares compounds with EBNA-1 inhibitor | AID 2292 | Recombinant EBNA-1 DBD, Cy5-DNA fluorescence polarization | inhibition, % at 14.8 µM | 830 tested, 35% active;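 active = mean inhibition across replicates above a set limit taken from the earlier primary screen, cut at about 28% in these data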
ZTA counter trip: counter-screen for EBNA-1 inhibitors: Epstein-Barr virus ZTA inhibitors, triplicate; shares compounds with EBNA-1 inhibitor; Zta-ZRE DNA binding, Cy5 fluorescence polarization; inhibition, % at 11.1 µM; 830 tested, under 10 active;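 active = mean inhibition over triplicates above a set limit taken from the primary EBNA-1 screen, cut at about 37% in these data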;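 note: purified full length Zta protein with Cy5 labeled ZRE DNA probe; inhibitors lower polarization by freeing the labeled DNA probe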
Each line names hits and unclear results; the compound was inactive in the other large screens (follow-up assays come after a bar, where shown); ! = not confirmed by another sample. A selection: hits, their analogues and other compounds. The true share with any hit is near 2.3%.

Cn1c(=O)c2cc(NC(=O)CCc3ccc4c(c3)OCO4)ccc2n1Cc1ccc(F)cc1	none (no result: PP5 inh, PP1 counter, EBNA-1 inhibitor, ZTA counter)
CCOc1ccc(/C=N/NC(=O)c2nnn(-c3nonc3N)c2-c2ccc(OCC)cc2)cc1	EBNA-1 inhibitor 35.0 | EBNA-1 inh conf inactive | ZTA counter trip inactive
Cc1cc(C)cc(NC(=O)Cn2c(-c3ccccc3Cl)nc3ccccc32)c1	EBNA-1 inhibitor 59.6 | EBNA-1 inh conf inactive | ZTA counter trip inactive
C=CC(=O)Nc1ccc(N(C)c2ccnc(Nc3ccc(N4CCN(C)CC4)cc3)n2)cc1	none (no result: PP5 inh, PP1 counter, EBNA-1 inhibitor, ZTA counter)
CS(=O)(=O)c1ccc(C(=O)Nc2ccc(N3CCCC3)cc2)c(Cl)c1	none
C=CCNC(=S)NNC(=O)c1ccccc1	EBNA-1 inhibitor 76.8 | EBNA-1 inh conf inactive | ZTA counter trip inactive
Cc1ccc(NC(=O)c2cc(=O)[nH]c3ccc(S(=O)(=O)N4CCOCC4)cc23)cc1	none (no result: EBNA-1 inhibitor)
COc1cc(C2C(C#N)=C(N)N(c3sc4c(c3C#N)CCCC4)C3=C2C(=O)CC(C)(C)C3)cc(OC)c1OC (stereo unspecified)	EBNA-1 inhibitor 108.5 (no result: MsrA inhibitor) | EBNA-1 inh conf 36.1 | ZTA counter trip inactive
COc1cc(NC(=S)N2CCN(S(C)(=O)=O)CC2)cc(OC)c1	none (no result: PP5 inh, PP1 counter, EBNA-1 inhibitor, ZTA counter)
CC(=O)N1c2ccc(S(=O)(=O)NCC3CCC(C(=O)NC4CCCCC4)CC3)cc2CC1C (stereo unspecified)	EBNA-1 inhibitor 41.3 | EBNA-1 inh conf inactive | ZTA counter trip inactive
CC1=Nc2ccc(C)cc2/C1=C/c1c(N)n2oc(C)cc2nc1=O	EBNA-1 inhibitor 28.1! | EBNA-1 inh conf 32.7 | ZTA counter trip inactive
CCCCCNC(=O)c1c[nH]c2ccc(S(=O)(=O)N3CCC4(CC3)OCCO4)cc2c1=O	EBNA-1 inhibitor 28.7 | EBNA-1 inh conf inactive | ZTA counter trip inactive
COc1ccc(Oc2nc(-c3ccccn3)nc3ccccc23)cc1	none
O=C(CSc1ccc(-c2ccccc2)nn1)c1ccccc1	EBNA-1 inhibitor 39.6 | EBNA-1 inh conf inactive | ZTA counter trip inactive
COc1ccc(S(=O)(=O)N2CCCCC2)cc1NC(=O)c1cccs1	EBNA-1 inhibitor 35.5 | EBNA-1 inh conf 31.8 | ZTA counter trip inactive
O=C(Cn1nnc(-c2ccccc2NC(=O)c2ccccc2)n1)Nc1ccc2c(c1)OCCO2	EBNA-1 inhibitor 61.3 | EBNA-1 inh conf 60.5 | ZTA counter trip inactive
CCCNC(=O)[C@H](Cc1c[nH]c2ccccc12)NC(=O)c1ccccc1Cl	none
Cc1cc(OCc2nnc(SCC(=O)O)n2-c2ccccc2)ccc1Cl	none
FC(F)(F)c1ccccc1Cc1c(-c2ccco2)nc2c3ccccc3ccn12	none (no result: PP5 inh, PP1 counter, MsrA act, EBNA-1 inhibitor, ZTA counter)
COc1ccc(CCNC(=O)COC(=O)/C=C/c2ccc(OC)cc2OC)cc1	none (no result: PP5 inh, PP1 counter, EBNA-1 inhibitor, ZTA counter)
COc1ccc(-c2cn3c(C)c(C(=O)NCc4ccc5c(c4)OCO5)sc3n2)cc1	EBNA-1 inhibitor 80.5 | EBNA-1 inh conf 125.5 | ZTA counter trip inactive
COC(=O)CSc1ncccc1-c1nc2ccccc2[nH]1	none
O=C(CSc1nc2ccccc2c(=O)n1-c1ccccc1)N1CCc2ccccc21	EBNA-1 inhibitor 41.3 | EBNA-1 inh conf 38.3 | ZTA counter trip inactive
CN1/C(=C/C=C(C#N)C#N)C(C)(C)c2ccccc21	none
Cc1ccc(Nc2nc(NCC3CCCO3)nc(N)c2[N+](=O)[O-])cc1C (stereo unspecified)	EBNA-1 inhibitor 122.1 | EBNA-1 inh conf 109.7 | ZTA counter trip inactive
CCOc1cc(C(=O)OCC(=O)c2c(N)n(C)c(=O)n(C)c2=O)cc(OCC)c1OCC	EBNA-1 inhibitor 76.0 | EBNA-1 inh conf 61.0 | ZTA counter trip inactive
Cc1cnc(C(=O)OCC(=O)Nc2cccc(C)c2C)cn1	none (no result: PP5 inh, PP1 counter, EBNA-1 inhibitor, ZTA counter)
Cc1ccc(C(=O)COC(=O)CNC(=O)CN2C(=O)c3ccccc3C2=O)cc1	EBNA-1 inhibitor 33 | EBNA-1 inh conf 28 | ZTA counter trip inactive
CC(=O)Nc1ccc(S(=O)(=O)NC2CC(=O)N(c3ccc(C)c(C)c3)C2)cc1 (stereo unspecified)	none
COC(=O)C1=C(C)N(Cc2ccc(C(F)(F)F)cc2)C(=NCc2ccccc2)NC1c1ccc(C(F)(F)F)cc1 (stereo unspecified)	none (no result: PP5 inh, PP1 counter, MsrA act, EBNA-1 inhibitor, ZTA counter)
NS(=O)(=O)c1ccc(CCNC(=O)C2CCC(CNS(=O)(=O)c3ccc(Br)s3)CC2)cc1 (stereo unspecified)	EBNA-1 inhibitor 59 | EBNA-1 inh conf inactive | ZTA counter trip inactive
COc1cccc(N2CCN(C(=S)Nc3ccccc3OC)CC2)c1	none
O=C(Nc1ccc(Oc2c(F)c(F)c(F)c(F)c2F)cc1)OC1CCN2Cc3ccccc3N=C12 (stereo unspecified)	none (no result: MsrA inhibitor)
Cc1cccc(NC(=O)c2cc(S(=O)(=O)N3CCc4ccccc43)cn2C)c1C	EBNA-1 inhibitor 27.6 | EBNA-1 inh conf 39.1 | ZTA counter trip inactive
C[C@H](CO)N1C[C@H](C)[C@@H](CN(C)C(=O)Nc2cccc(F)c2)OCc2cn(nn2)CCCC1=O	none (no result: PP5 inh, PP1 counter, MsrA act, EBNA-1 inhibitor, ZTA counter)
Cc1cc(N2CCN(CC(O)C(F)(F)F)CC2)c2ccccc2n1 (stereo unspecified)	EBNA-1 inhibitor active | EBNA-1 inh conf inactive | ZTA counter trip inactive
Cc1ccc(NC(=S)NC(=O)c2ccc(F)cc2)cc1S(=O)(=O)Nc1ccccc1Cl	EBNA-1 inhibitor 28 | EBNA-1 inh conf inactive | ZTA counter trip inactive
CCN(CC)C(=O)c1ccc2nc(-c3ccccc3)c(-c3ccccc3)nc2c1	none
O=S(=O)(NCc1cn2ccccc2n1)c1ccccc1F	none
CCOC(=O)c1cnc(SCc2cccc3ccccc23)nc1N	EBNA-1 inhibitor 105.3 | EBNA-1 inh conf inactive | ZTA counter trip inactive
COc1ccc(-n2nc(C(=O)NCC(=O)NCc3cccc(F)c3)c3ccccc3c2=O)cc1Cl	EBNA-1 inhibitor 28 | EBNA-1 inh conf inactive | ZTA counter trip inactive
COc1ccc(CNC(=O)CN2C(=O)C3CCCN3c3ncc(Cl)cc32)cc1 (stereo unspecified)	EBNA-1 inhibitor 29 | EBNA-1 inh conf inactive | ZTA counter trip inactive
COc1ccccc1NC(=O)Cn1c2ccccc2c2nc3n(c(=O)c21)CCS3	EBNA-1 inhibitor 43.8 | EBNA-1 inh conf inactive | ZTA counter trip inactive
COc1ccccc1Nc1nnc(SCC(=O)NC(=O)Nc2ccc3c(c2)OCCO3)s1	EBNA-1 inhibitor 36.3 | EBNA-1 inh conf inactive | ZTA counter trip inactive
COc1ccc(NC(=O)c2cc(-c3cccnc3)nc3c(C)c(C)ccc23)c(OC)c1	EBNA-1 inhibitor 33.2 | EBNA-1 inh conf inactive | ZTA counter trip inactive
O=C(NCC1CCCO1)c1cc2ccccc2o1 (stereo unspecified)	none
Nc1c(C(=O)Nc2ccc3c(c2)OCCO3)nnn1Cc1cccc(Cl)c1	EBNA-1 inhibitor 54.3 | EBNA-1 inh conf 108.4 | ZTA counter trip inactive
CCCCn1c(SCC(=O)N(C)C)nnc1-c1ccncc1	none
CCOC(=O)N1CCN(C(=O)C[C@H]2C[C@@]3(C(=O)OC)C(=C[C@H](COCc4ccccc4)O[C@@H]3C)N(Cc3ccc4c(c3)OCO4)C2=O)CC1	none (no result: PP5 inh, PP1 counter, MsrA act, EBNA-1 inhibitor, ZTA counter)
Cc1ccccc1Cn1c2ccccc2c2cnn(CC(=O)NCc3ccccn3)c(=O)c21	none
